Assay results published in PubChem BioAssay (NCI).
This is part of a sample that, as a whole, favours compounds with a hit. Of some 83,000 tested, about 20% had one in any assay.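 Negative percent growth values reflect cell death: -40 means 40% of the cells present at the start died, and -100 means all died.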 Activity calls are given as the source filed them. Rule for the calls: active = growth percent below 10; inactive = the rest.

Legend:
Test in all cases: NCI-60 one-dose screen, 48 h (100 = growth as untreated, 0 = no growth, -100 = all killed)
Details in all cases: 10 µM unless noted
NCI-H23 lung = system: NCI-H23 lung
NCI-H226 lung = system: NCI-H226 lung
NCI-H322M lung = system: NCI-H322M lung
HOP-62 NSCLC = system: HOP-62 NSCLC
NCI-H460 lung = system: NCI-H460 lung
HOP-92 NSCLC = system: HOP-92 NSCLC
A549/ATCC NSCLC = system: A549/ATCC NSCLC
786-0 renal = system: 786-0 renal
COLO 205 colon = system: COLO 205 colon
NCI-H522 lung = system: NCI-H522 lung

Measured: growth

O=C(N=c1oc2ccccc2cc1-c1cc2ccccc2[nH]1)c1ccc(Cl)cc1
inactive: NCI-H23 lung 29.4% | NCI-H226 lung 84.6% | NCI-H322M lung 53.5% | HOP-62 NSCLC 63.1% | NCI-H460 lung 77.2% | HOP-92 NSCLC 24% | A549/ATCC NSCLC 51.3% | 786-0 renal 70.7% | COLO 205 colon 69.7%

COc1ccc(NC(=O)c2nc(-c3cc(OC)c(OC)c(OC)c3)n(-c3cccc4ccccc34)n2)cc1OC
inactive: NCI-H23 lung 45.4% | NCI-H226 lung 44.9% | NCI-H322M lung 44.8% | HOP-62 NSCLC 42.1% | NCI-H460 lung 49.6% | HOP-92 NSCLC 46.4% | NCI-H522 lung 21.8% | 786-0 renal 31.8% | COLO 205 colon 37.1%

COc1cccc(Nc2nccc(Nc3ccc4[nH]ncc4c3)n2)c1
active: NCI-H23 lung -29.1% | NCI-H226 lung -17.3% | NCI-H322M lung 7.17% | HOP-62 NSCLC -11.4% | NCI-H460 lung -68.1% | HOP-92 NSCLC -11.2% | NCI-H522 lung -68.4% | 786-0 renal -12.5% | COLO 205 colon -88.4%

CCN(CC)c1ccc(C(=O)c2ccc(N(CC)CC)cc2)cc1
active: NCI-H23 lung 3.77% | NCI-H460 lung 6.72% | NCI-H522 lung 3.66% | 786-0 renal 4.16% | COLO 205 colon -29%
inactive: NCI-H226 lung 48.5% | NCI-H322M lung 54.7% | HOP-62 NSCLC 29.2% | HOP-92 NSCLC 51.2%

C#Cc1cccc(NC(=O)c2ccc(NC(=O)CCl)cc2)c1
inactive: NCI-H322M lung 86.6% [8.25 µM] | HOP-62 NSCLC 10.7% [8.25 µM]
active: NCI-H23 lung -55.2% [8.25 µM] | NCI-H226 lung 8.52% [8.25 µM] | NCI-H460 lung -24.6% [8.25 µM] | HOP-92 NSCLC -57.6% [8.25 µM] | NCI-H522 lung -51.6% [8.25 µM] | 786-0 renal -50.8% [8.25 µM] | COLO 205 colon -66.9% [8.25 µM]

N#Cc1c(-c2cccc(Cl)c2)cc(-c2cccc(Cl)c2)[nH]c1=O
inactive: NCI-H23 lung 79.8% | NCI-H226 lung 94% | NCI-H322M lung 87.2% | HOP-62 NSCLC 71.3% | NCI-H460 lung 77.1% | HOP-92 NSCLC 44% | A549/ATCC NSCLC 61.9% | 786-0 renal 87.6% | COLO 205 colon 108%

Cc1nc2ccccc2n1CC1NC(=O)NC1=O (stereo unspecified)
inactive: NCI-H23 lung 102% | NCI-H226 lung 98.4% | NCI-H322M lung 97.7% | HOP-62 NSCLC 93.3% | NCI-H460 lung 107% | HOP-92 NSCLC 115% | NCI-H522 lung 94.9% | 786-0 renal 101% | COLO 205 colon 108%

COc1cccc(-c2nn(-c3ccccc3)cc2-c2ccnc(NCCCNC(=O)c3cccc(C(F)(F)F)c3)c2)c1
active: HOP-92 NSCLC 9.4% | NCI-H522 lung 0.301% | COLO 205 colon 9.99%
inactive: NCI-H23 lung 27.3% | NCI-H226 lung 13.3% | NCI-H322M lung 75.3% | HOP-62 NSCLC 48.3% | NCI-H460 lung 23.4% | 786-0 renal 29.8%

OC(COc1ccccc1Cl)COc1ccccc1Cl
inactive: NCI-H23 lung 94.1% | NCI-H226 lung 95.3% | NCI-H322M lung 110% | HOP-62 NSCLC 117% | NCI-H460 lung 107% | HOP-92 NSCLC 102% | NCI-H522 lung 88.3% | 786-0 renal 103% | COLO 205 colon 112%

O=c1c2cc(F)ccc2sc2c(NCCCN3CCCC3)nc3ccccc3c12
inactive: NCI-H23 lung 64.2% | NCI-H226 lung 79.2% | NCI-H322M lung 64.1% | HOP-62 NSCLC 63.5% | NCI-H460 lung 12% | HOP-92 NSCLC 25.1% | NCI-H522 lung 25.1% | 786-0 renal 37.1% | COLO 205 colon 46%

O=c1[nH][n+](-c2ccc(Cl)cc2)no1
inactive: NCI-H23 lung 91.6% | NCI-H226 lung 87.2% | NCI-H322M lung 75.6% | HOP-62 NSCLC 82.7% | NCI-H460 lung 44.1% | HOP-92 NSCLC 95.1% | NCI-H522 lung 59.2% | 786-0 renal 61.2% | COLO 205 colon 77.9%

CCOc1ccccc1-n1c(CN2CCN(C(=O)COc3ccc(CNCCCCCCN4C5CCCC4CC(OC(=O)Nc4cc(C)ccc4OC)C5)cc3)CC2)nc2ccccc2c1=O (stereo unspecified)
active: NCI-H23 lung -82.6% | NCI-H226 lung -73.5% | NCI-H322M lung -98.1% | HOP-62 NSCLC -92% | NCI-H460 lung -90.9% | HOP-92 NSCLC -90.2% | NCI-H522 lung -86.7% | 786-0 renal -89.6% | COLO 205 colon -85.1%

CC1(C)OC2C(CO[Si](C)(C)C(C)(C)C)OC(n3c(I)c(C#C[Si](C)(C)C)c(=O)[nH]c3=O)C2O1 (stereo unspecified)
inactive: NCI-H23 lung 76.9% | NCI-H226 lung 103% | NCI-H322M lung 106% | HOP-62 NSCLC 99.1% | NCI-H460 lung 106% | HOP-92 NSCLC 98.8% | NCI-H522 lung 90% | 786-0 renal 93.9% | COLO 205 colon 111%

COc1ccc(C2c3ccc4ccccc4c3Oc3nc(C)[nH]c(=O)c32)cc1 (stereo unspecified)
inactive: NCI-H23 lung 92% | NCI-H226 lung 92.4% | NCI-H322M lung 101% | HOP-62 NSCLC 89% | NCI-H460 lung 99.4% | HOP-92 NSCLC 91% | NCI-H522 lung 77% | 786-0 renal 107% | COLO 205 colon 110%

CCOC(=O)c1c2ncccc2n2c(=O)n(-c3ccccc3C)nnc12
inactive: NCI-H23 lung 93.6% | NCI-H226 lung 97.4% | NCI-H322M lung 89.3% | HOP-62 NSCLC 78.6% | NCI-H460 lung 95% | HOP-92 NSCLC 128% | NCI-H522 lung 93.3% | 786-0 renal 98% | COLO 205 colon 108%

CCOc1ccccc1-c1cc(-c2cccs2)c(C#N)c(=O)[nH]1
inactive: NCI-H23 lung 86.1% | NCI-H226 lung 90.9% | NCI-H322M lung 83.9% | HOP-62 NSCLC 81.5% | NCI-H460 lung 93.8% | HOP-92 NSCLC 64.7% | NCI-H522 lung 75.5% | 786-0 renal 92.1% | COLO 205 colon 114%

Cn1c(I)c(C#C[Si](C)(C)C)c(=O)n(C(=O)c2ccccc2)c1=O
active: HOP-92 NSCLC -27.1% | NCI-H522 lung -66.2% | 786-0 renal -66.6% | COLO 205 colon -7.64%
inactive: NCI-H23 lung 51.7% | NCI-H226 lung 79.6% | NCI-H322M lung 94.9% | HOP-62 NSCLC 59.1% | NCI-H460 lung 55.4%

Cc1cc(NCc2cc(Nc3ccnc4cc(Cl)ccc34)ccc2F)nc(Cl)n1
inactive: NCI-H23 lung 32.8% | NCI-H226 lung 52.4% | NCI-H322M lung 71.9% | HOP-62 NSCLC 54.5% | NCI-H460 lung 48.4% | HOP-92 NSCLC 31.9% | NCI-H522 lung 36.2% | 786-0 renal 50.7% | COLO 205 colon 44.2%

CC(=O)O[C@]1(C(C)=O)CCC2C3C[C@H](C)C4=CC(=O)CC[C@]4(C)C3CC[C@@]21C (stereo partly specified)
inactive: NCI-H23 lung 96.2% | NCI-H226 lung 73.6% | NCI-H322M lung 95.7% | HOP-62 NSCLC 94.6% | NCI-H460 lung 103% | HOP-92 NSCLC 89.9% | NCI-H522 lung 74.8% | 786-0 renal 97.4% | COLO 205 colon 104%

Cc1cc(NCc2cc(Nc3ccnc4cc(Cl)ccc34)ccc2F)nc(N2CCN(c3ccccc3)CC2)n1
inactive: NCI-H23 lung 62.8% | NCI-H226 lung 55.4% | NCI-H322M lung 74.1% | HOP-62 NSCLC 62% | NCI-H460 lung 44.9% | HOP-92 NSCLC 20.6% | NCI-H522 lung 45.6% | 786-0 renal 64.8% | COLO 205 colon 13.6%

COc1cc2ncn3c(=O)c4c5c(sc4nc3c2cc1OC)CCCC5
inactive: NCI-H226 lung 93.8% | NCI-H322M lung 96.9% | HOP-62 NSCLC 89.8% | NCI-H460 lung 100% | HOP-92 NSCLC 115% | NCI-H522 lung 80.1% | A549/ATCC NSCLC 96.4% | 786-0 renal 105% | COLO 205 colon 106%

COc1cc(C2CC(c3cc(OC)c(OCCCOc4ccc(-n5c(/C=C/c6ccccc6)nc6ccccc6c5=O)cc4)c(OC)c3)=NO2)cc(OC)c1OC (stereo unspecified)
inactive: NCI-H23 lung 112% | NCI-H226 lung 110% | NCI-H322M lung 123% | HOP-62 NSCLC 122% | NCI-H460 lung 113% | HOP-92 NSCLC 42.5% | A549/ATCC NSCLC 99.7% | 786-0 renal 108% | COLO 205 colon 115%

Cc1ccc(C(=O)COc2cccc(/C=C3\Oc4ccccc4C3=O)c2)cc1
inactive: NCI-H23 lung 90.5% | NCI-H226 lung 80.9% | NCI-H322M lung 101% | HOP-62 NSCLC 97.1% | NCI-H460 lung 119% | HOP-92 NSCLC 89.8% | A549/ATCC NSCLC 96.9% | 786-0 renal 97.6% | COLO 205 colon 115%

COc1ccc(NC(=O)CSc2nnc(-c3cc(-c4ccc(S(N)(=O)=O)cc4)nc4ccccc34)n2-c2ccccc2)cc1
inactive: NCI-H23 lung 102% | NCI-H226 lung 77.5% | NCI-H322M lung 93.8% | HOP-62 NSCLC 85.7% | NCI-H460 lung 91% | HOP-92 NSCLC 62.2% | A549/ATCC NSCLC 90.9% | 786-0 renal 88.4% | COLO 205 colon 95.5%

COc1ccc2nc(NNC(=O)c3cnccn3)c3cccn3c2c1
inactive: NCI-H226 lung 14.9% | HOP-92 NSCLC 29.3%
active: NCI-H23 lung -24.3% | NCI-H322M lung 8.34% | HOP-62 NSCLC 7.91% | NCI-H460 lung -2.09% | A549/ATCC NSCLC 9.52% | 786-0 renal -12% | COLO 205 colon -27%

C=CCNc1nc(NN2C(=O)c3cccc4cccc(c34)C2=O)nc(-n2cnc3ccccc32)n1
inactive: NCI-H23 lung 76.9% | NCI-H226 lung 51.8% | NCI-H322M lung 94.1% | HOP-62 NSCLC 60.4% | NCI-H460 lung 94.6% | HOP-92 NSCLC 16.5% | A549/ATCC NSCLC 86.4% | 786-0 renal 89.2% | COLO 205 colon 103%

COc1ccc2[nH]c(O)c(C(=Nc3ccc(N(C)C(=O)CN4CCN(C)CC4)cc3)c3ccccc3)c2c1
inactive: NCI-H23 lung 21.2% | NCI-H226 lung 29% | NCI-H322M lung 61.1% | HOP-62 NSCLC 23.5% | NCI-H460 lung 15.3% | HOP-92 NSCLC 12.7% | A549/ATCC NSCLC 24.2% | 786-0 renal 42.4%
active: COLO 205 colon -6.6%

O=[N+]([O-])c1ccc(Sc2cccc[n+]2[O-])c2nonc12
inactive: NCI-H23 lung 73.2% | NCI-H226 lung 102% | NCI-H322M lung 104% | HOP-62 NSCLC 101% | NCI-H460 lung 56.8% | HOP-92 NSCLC 96.4% | A549/ATCC NSCLC 59% | 786-0 renal 92.6%
active: COLO 205 colon -67.3%

CC(C)(C)n1cc(-c2ccnc(NCCCNS(=O)(=O)c3ccccc3)c2)c(-c2ccccc2)n1
inactive: NCI-H23 lung 76.9% | NCI-H226 lung 82.5% | NCI-H322M lung 88.9% | HOP-62 NSCLC 90.7% | NCI-H460 lung 78.9% | HOP-92 NSCLC 24.5% | A549/ATCC NSCLC 63.5% | 786-0 renal 56.4% | COLO 205 colon 57.4%
